In assay [1] the target is Calcium/calmodulin-dependent protein kinase type II subunit alpha (Homo sapiens) (UniProt Q9UQM7). The note with it: at 1 µM.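 Also: reported value is a mean percent inhibition of CAMK2A.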
In assay [2] the target is Calcium/calmodulin-dependent protein kinase type II subunit delta (Homo sapiens) (UniProt Q13557). The note with it: at 0.1 µM.
Assay [3] shares this target. The note with it: at 1 µM.
Assay [4] addresses T1, Calcium/calmodulin-dependent protein kinase type IV (Homo sapiens) (UniProt Q16566).
T1 sequence (whole entry): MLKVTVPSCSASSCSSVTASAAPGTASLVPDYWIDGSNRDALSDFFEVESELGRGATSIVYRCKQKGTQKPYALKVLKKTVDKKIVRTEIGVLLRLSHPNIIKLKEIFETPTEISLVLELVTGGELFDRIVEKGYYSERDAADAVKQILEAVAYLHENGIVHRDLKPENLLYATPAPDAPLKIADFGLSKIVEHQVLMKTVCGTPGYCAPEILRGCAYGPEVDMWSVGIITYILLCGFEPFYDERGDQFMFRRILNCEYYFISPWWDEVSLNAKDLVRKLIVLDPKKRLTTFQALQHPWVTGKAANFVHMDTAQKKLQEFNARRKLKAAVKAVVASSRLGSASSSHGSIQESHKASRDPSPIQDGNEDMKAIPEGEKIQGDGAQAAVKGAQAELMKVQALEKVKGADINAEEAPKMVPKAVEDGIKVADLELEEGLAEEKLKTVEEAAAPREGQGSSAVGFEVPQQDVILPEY
The note with it: at 0.1 µM.

The target of assay [5] is T1, Calcium/calmodulin-dependent protein kinase type IV (Homo sapiens). The note with it: at 1 µM.
Assay [6] concerns the target T2, Serine/threonine-protein kinase Chk1 (Homo sapiens) (UniProt O14757).
T2 sequence (whole entry): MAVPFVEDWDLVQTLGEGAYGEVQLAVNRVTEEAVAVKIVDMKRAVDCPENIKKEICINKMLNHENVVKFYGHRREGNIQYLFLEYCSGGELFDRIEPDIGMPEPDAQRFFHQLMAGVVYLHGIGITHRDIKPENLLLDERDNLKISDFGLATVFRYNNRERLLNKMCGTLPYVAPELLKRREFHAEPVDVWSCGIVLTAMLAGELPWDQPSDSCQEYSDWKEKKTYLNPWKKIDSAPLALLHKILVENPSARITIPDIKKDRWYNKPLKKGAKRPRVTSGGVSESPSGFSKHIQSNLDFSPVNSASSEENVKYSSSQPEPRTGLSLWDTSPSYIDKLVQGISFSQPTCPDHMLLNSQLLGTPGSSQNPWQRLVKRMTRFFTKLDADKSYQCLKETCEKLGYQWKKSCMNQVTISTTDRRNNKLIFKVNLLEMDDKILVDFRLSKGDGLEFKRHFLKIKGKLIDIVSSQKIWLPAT
The note with it: at 0.1 µM.

In assay [7] the target is T2, Serine/threonine-protein kinase Chk1 (Homo sapiens). The note with it: at 1 µM.
The target in assay [8] is Serine/threonine-protein kinase Chk2 (Homo sapiens) (UniProt O96017). The note with it: at 0.1 µM.
Assay [9] has the same target. The note with it: at 1 µM.
The target in assay [10] is Death-associated protein kinase 1 (Homo sapiens) (UniProt P53355). The note with it: at 0.1 µM.
Assay [11] shares this target. The note with it: at 1 µM.
Assay [12] addresses T3, Serine/threonine-protein kinase DCLK2 (Homo sapiens) (UniProt Q8N568).
T3 sequence (whole entry): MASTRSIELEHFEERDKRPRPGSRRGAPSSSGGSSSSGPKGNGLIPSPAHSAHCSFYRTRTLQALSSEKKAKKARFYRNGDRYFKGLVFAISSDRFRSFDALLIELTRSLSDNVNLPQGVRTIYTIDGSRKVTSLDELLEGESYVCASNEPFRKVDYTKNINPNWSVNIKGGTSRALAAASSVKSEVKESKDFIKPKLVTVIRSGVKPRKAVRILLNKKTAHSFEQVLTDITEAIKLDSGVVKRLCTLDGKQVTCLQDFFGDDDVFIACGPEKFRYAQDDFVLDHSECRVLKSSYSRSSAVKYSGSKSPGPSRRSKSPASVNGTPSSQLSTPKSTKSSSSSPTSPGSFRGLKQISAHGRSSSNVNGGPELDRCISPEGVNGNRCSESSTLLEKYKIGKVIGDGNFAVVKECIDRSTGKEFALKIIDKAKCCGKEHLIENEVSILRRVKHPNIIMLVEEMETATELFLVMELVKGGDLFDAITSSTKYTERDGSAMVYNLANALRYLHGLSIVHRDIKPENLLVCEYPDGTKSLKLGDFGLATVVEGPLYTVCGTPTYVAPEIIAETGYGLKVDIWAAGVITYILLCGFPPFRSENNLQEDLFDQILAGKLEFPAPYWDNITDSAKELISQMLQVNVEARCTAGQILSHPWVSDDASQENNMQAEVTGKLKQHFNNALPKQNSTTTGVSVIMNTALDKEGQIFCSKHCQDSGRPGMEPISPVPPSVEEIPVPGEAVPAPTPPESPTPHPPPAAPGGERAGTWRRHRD
The note with it: at 0.1 µM.

Assay [13] deals with T3, Serine/threonine-protein kinase DCLK2 (Homo sapiens). The note with it: at 1 µM.
In assay [14] the target is MAP kinase-activated protein kinase 2 (Homo sapiens) (UniProt P49137). The note with it: at 0.1 µM.
Assay [15] shares this target. The note with it: at 1 µM.
The target in assay [16] is MAP kinase-activated protein kinase 3 (Homo sapiens) (UniProt Q16644). The note with it: at 0.1 µM.
Assay [17] has the same target. The note with it: at 1 µM.
Assay [18] concerns the target Serine/threonine-protein kinase MARK1 (Homo sapiens) (UniProt Q9P0L2). The note with it: at 0.1 µM.
Assay [19] has the same target. The note with it: at 1 µM.
The target of assay [20] is MAP/microtubule affinity-regulating kinase 3 (Homo sapiens) (UniProt P27448). The note with it: at 0.1 µM.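 Also: mean percent inhibition of MARK3 kinase activity, measured within the GSK PKIS screening panel.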
MAP/microtubule affinity-regulating kinase 3 (Homo sapiens), sequence (P27448 whole entry, looked up): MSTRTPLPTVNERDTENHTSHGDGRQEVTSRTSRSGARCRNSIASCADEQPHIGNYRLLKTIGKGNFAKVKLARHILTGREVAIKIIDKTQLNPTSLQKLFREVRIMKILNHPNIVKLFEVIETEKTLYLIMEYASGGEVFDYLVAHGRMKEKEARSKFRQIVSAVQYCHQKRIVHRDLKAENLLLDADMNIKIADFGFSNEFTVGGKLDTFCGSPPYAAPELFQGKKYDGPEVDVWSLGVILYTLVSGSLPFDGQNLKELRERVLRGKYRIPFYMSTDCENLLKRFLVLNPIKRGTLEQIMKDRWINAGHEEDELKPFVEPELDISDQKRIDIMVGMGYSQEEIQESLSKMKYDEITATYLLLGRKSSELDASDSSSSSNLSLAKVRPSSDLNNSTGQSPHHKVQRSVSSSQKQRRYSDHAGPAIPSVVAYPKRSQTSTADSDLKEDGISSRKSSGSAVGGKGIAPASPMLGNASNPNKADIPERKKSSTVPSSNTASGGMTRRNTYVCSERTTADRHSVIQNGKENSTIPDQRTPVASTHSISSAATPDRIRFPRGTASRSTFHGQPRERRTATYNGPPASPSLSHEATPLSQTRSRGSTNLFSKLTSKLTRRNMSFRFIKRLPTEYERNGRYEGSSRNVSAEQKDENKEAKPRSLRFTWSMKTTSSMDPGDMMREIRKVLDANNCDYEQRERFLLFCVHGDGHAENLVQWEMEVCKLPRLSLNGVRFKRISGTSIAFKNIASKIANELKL

MAP kinase-activated protein kinase 2 (Homo sapiens), sequence (P49137 whole entry, looked up): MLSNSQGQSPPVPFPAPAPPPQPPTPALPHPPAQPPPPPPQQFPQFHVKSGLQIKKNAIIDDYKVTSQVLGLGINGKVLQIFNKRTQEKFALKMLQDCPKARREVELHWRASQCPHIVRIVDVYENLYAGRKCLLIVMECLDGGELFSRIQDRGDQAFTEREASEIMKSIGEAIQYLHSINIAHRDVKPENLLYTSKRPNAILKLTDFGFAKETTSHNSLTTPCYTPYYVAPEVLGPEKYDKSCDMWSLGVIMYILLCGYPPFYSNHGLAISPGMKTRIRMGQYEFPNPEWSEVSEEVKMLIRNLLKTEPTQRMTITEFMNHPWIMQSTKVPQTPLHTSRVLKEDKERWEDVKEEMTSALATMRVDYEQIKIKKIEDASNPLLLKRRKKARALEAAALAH
Calcium/calmodulin-dependent protein kinase type II subunit alpha (Homo sapiens), sequence (Q9UQM7 whole entry): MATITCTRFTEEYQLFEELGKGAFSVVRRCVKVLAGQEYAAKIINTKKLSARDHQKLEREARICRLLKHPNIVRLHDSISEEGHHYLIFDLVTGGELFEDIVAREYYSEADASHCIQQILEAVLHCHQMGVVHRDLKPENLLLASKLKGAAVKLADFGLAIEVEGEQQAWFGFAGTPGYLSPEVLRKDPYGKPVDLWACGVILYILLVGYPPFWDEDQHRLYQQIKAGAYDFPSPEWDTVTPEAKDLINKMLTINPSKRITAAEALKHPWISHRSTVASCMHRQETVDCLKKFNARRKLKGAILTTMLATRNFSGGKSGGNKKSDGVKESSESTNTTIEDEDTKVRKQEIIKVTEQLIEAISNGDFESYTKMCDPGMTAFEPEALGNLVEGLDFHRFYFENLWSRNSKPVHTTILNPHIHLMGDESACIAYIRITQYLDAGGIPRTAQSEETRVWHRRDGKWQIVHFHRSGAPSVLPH
MAP kinase-activated protein kinase 3 (Homo sapiens), sequence (Q16644 whole entry, looked up): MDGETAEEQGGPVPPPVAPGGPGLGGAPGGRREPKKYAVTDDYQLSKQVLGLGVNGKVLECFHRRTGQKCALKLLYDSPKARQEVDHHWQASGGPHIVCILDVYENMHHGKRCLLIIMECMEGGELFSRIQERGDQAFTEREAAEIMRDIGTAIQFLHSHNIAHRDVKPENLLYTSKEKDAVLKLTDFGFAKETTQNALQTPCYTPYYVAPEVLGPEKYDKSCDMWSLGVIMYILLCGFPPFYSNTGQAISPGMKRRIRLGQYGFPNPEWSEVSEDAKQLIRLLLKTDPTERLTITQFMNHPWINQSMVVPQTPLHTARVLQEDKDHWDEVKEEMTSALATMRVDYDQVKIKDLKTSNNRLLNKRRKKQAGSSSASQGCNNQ
Serine/threonine-protein kinase Chk2 (Homo sapiens), sequence (O96017 whole entry): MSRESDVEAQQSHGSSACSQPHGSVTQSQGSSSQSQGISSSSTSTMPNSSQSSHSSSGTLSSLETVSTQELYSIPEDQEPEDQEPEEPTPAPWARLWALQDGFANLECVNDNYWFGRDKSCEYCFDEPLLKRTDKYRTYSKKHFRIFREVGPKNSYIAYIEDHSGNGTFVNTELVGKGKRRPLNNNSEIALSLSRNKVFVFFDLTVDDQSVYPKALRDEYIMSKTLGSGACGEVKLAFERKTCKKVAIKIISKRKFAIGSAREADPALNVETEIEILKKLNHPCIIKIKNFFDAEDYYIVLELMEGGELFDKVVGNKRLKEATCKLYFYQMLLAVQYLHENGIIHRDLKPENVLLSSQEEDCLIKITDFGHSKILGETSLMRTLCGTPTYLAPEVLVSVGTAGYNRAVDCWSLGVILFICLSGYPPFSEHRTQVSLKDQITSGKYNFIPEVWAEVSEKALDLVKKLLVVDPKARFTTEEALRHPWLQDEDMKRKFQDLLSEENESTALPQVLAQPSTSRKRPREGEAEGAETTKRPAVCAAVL
Calcium/calmodulin-dependent protein kinase type II subunit delta (Homo sapiens), sequence (Q13557 whole entry): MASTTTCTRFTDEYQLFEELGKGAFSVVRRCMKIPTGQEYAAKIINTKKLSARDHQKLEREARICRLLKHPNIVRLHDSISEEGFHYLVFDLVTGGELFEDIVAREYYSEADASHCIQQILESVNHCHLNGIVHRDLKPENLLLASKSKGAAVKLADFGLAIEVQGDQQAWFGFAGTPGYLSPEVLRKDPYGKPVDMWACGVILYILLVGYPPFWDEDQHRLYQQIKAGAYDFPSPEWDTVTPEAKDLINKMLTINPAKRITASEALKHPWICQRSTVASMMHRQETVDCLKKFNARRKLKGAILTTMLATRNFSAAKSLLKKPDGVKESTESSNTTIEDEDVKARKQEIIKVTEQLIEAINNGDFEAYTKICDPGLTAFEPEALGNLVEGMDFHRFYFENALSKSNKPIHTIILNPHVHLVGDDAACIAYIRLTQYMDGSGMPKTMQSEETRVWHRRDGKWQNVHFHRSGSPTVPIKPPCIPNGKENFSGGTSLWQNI
Death-associated protein kinase 1 (Homo sapiens), sequence (P53355 whole entry, looked up): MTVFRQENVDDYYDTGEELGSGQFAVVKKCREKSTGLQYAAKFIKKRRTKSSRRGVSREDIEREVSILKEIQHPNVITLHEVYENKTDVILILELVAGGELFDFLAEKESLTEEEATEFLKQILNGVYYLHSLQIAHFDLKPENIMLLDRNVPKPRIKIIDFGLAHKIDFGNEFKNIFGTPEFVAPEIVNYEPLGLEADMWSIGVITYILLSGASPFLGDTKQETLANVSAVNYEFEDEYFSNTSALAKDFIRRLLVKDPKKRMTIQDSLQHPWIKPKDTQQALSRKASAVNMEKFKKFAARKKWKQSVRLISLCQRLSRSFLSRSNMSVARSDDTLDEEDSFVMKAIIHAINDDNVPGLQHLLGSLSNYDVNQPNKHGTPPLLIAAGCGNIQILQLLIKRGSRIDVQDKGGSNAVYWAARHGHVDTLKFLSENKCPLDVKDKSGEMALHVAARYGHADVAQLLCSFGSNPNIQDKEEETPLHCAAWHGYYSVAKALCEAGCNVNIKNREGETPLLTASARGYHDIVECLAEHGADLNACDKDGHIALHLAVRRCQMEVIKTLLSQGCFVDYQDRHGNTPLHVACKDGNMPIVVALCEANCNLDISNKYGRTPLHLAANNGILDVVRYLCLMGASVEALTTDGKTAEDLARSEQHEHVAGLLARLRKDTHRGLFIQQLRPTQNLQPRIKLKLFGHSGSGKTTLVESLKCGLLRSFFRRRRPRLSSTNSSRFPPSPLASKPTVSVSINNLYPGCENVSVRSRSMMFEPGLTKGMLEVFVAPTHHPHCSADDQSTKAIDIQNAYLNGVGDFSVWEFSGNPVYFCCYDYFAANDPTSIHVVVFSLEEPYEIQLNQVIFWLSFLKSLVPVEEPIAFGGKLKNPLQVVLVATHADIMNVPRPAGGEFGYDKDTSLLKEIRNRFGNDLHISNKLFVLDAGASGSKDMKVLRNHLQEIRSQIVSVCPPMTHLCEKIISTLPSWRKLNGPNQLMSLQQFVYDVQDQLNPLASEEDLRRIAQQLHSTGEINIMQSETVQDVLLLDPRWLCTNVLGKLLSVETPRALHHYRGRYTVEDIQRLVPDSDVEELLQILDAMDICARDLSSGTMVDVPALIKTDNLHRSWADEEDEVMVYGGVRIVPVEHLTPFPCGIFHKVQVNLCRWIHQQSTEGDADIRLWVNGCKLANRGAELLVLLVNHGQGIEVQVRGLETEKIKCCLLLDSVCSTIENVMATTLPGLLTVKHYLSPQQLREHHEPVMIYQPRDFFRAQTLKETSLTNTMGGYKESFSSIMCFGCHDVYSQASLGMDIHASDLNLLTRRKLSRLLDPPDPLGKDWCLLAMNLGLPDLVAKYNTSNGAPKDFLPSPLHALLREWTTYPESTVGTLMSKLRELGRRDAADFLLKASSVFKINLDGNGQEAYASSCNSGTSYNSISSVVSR

With `Cc1cc(O)cc(C)c1/C=C/c1cncc(C(=O)N(C)C)c1`, the inhibition amounted to 3.57% in [1]; 3.56% in assay [2]; 4.04% in [3]; 2.13% in [4]; 0.97% in assay [5]; 5.84% in assay [6]. In addition, the inhibition in assay [7] was 2.96%; in [8], -0.15%; in assay [9], 0.11%; in [10] it was 3.93%; in assay [11], 5.28%; in [12], 3.47%. The inhibition in assay [13] is 0.19%; in assay [14] it was 0.52%; in [15], 0.82%; in assay [16], 0.87%; in assay [17], 1.23%; in assay [18], 1.15%. Moreover, the figures for the inhibition in [19] and in assay [20] were 1.29% and 2.67%, respectively.

Turning to `CN(C)C(=O)O[C@H]1CN[C@H](C#Cc2cc3ncnc(Nc4ccc(OCc5cccc(F)c5)c(Cl)c4)c3s2)C1`, the inhibition in assay [1] came to 1.77%; in [2] it was 2.42%; in assay [3] it was 2.41%; in assay [4] it was 1.15%; in assay [5], 0.23%; in assay [6], 0.86%. The inhibition in assay [7] was 2.73%; in [8], 1.56%; in assay [9], 3.31%; in [10], 1.79%; in assay [11], 2.24%; in assay [12] it was -0.33%. Besides, the inhibition came to 2.04% in assay [13]; 1.5% in [14]; 0.84% in assay [15]; 2.84% in assay [16]; 2.58% in assay [17]; 2.51% in [18]. Moreover, the inhibition in assay [19] turned out to be 2.11%; in assay [20], 2.14%.

As to `COc1cc2ncnc(Nc3ccc4c(cnn4Cc4ccccc4)c3)c2cc1OC`, the inhibition was 0.24% in assay [1]; 1.57% in assay [2]; 4.24% in assay [3]; -0.17% in assay [4]; 0.05% in assay [5]; 8.66% in assay [6]. In addition, the inhibition in assay [7] is 14.1%; in assay [8] it was 10.7%; in assay [9], 35.9%; in assay [10] it was 9.32%; in assay [11], 8.23%; in [12], -1.15%. For the same compound, the inhibition in assay [13] was 0.67%; in assay [14], 2.78%; in assay [15], 4.35%; in [16] it was 6.95%; in [17] it was 9.14%; in [18], 1.12%. Moreover, the inhibition came to 3.17% in [19] and 0.1% in assay [20].

Regarding `COc1cccc(-n2ncc3c(N/N=C/c4ccc(C)cc4)ncnc32)c1`, the inhibition in assay [1] was 5.56%; in [2], 4.56%; in [3] it was 12.5%; in assay [4], 1.46%; in [5], 4.68%; in assay [6], -5.6%. Besides, the inhibition was -5.11% in [7]; -1.83% in assay [8]; 2.47% in [9]; -3.26% in assay [10]; -4.37% in assay [11]; 0.26% in assay [12]. Also, the inhibition is 2.82% in [13]; -0.94% in [14]; 0.98% in [15]; -0.57% in assay [16]; -0.87% in [17]; 3.16% in assay [18]. The inhibition was 6.21% in assay [19] and 2.69% in [20].

For `Cc1ccc(C(=O)NC2CC2)cc1-c1ccc2[nH]ncc2c1`, the inhibition in [1] was -2.98%; in assay [2], -2.96%; in [3], 1.9%; in assay [4] it was -2.05%; in assay [5], -2.16%; in [6], -1.76%. Moreover, the inhibition is -4.22% in [7]; -4.46% in assay [8]; -3.82% in assay [9]; -2.57% in [10]; -2.38% in [11]; -3.53% in assay [12]. In addition, the inhibition in [13] was -2.34%; in assay [14], -2.72%; in assay [15] it was -1.94%; in [16], 3.22%; in assay [17] it was 18.7%; in [18], 0.44%. The results for the inhibition in [19] and in assay [20] were 2.83% and 1.64%, respectively.

With `O=C1Nc2ccccc2/C1=C/Nc1ccc2[nH]c(=O)[nH]c2c1`, the inhibition is 6.6% in assay [1]; 4.2% in assay [2]; 14.1% in [3]; -1.23% in [4]; -1.4% in assay [5]; 0.84% in [6]. Moreover, the inhibition in assay [7] amounted to 15.7%; in [8], 5.95%; in assay [9] it was 23.3%; in [10] it was 1.92%; in [11] it was 2.63%; in [12], 0.75%. The inhibition in assay [13] was -0.33%; in assay [14], 2.44%; in assay [15], 2.97%; in assay [16], 6.76%; in [17] it was 8.08%; in [18], 6.25%. Also, the inhibition came out at 32.5% in assay [19] and 2.47% in [20].

Take `CS(=O)(=O)CCNCc1nc(-c2ccc3ncnc(Nc4ccc(OCc5cccc(C(F)(F)F)c5)cc4)c3c2)cs1`: the inhibition in [1] is 2.45%; in [2], 2.93%; in [3], 3.53%; in assay [4] it was 0.68%; in assay [5], 1.44%; in assay [6] it was 1.74%. In addition, the inhibition in assay [7] was 5.07%; in assay [8] it was 1.74%; in assay [9], 5.27%; in assay [10], 3.32%; in [11], 2.59%; in [12] it was -1.01%. The inhibition is 0.18% in [13]; 0.97% in [14]; 1.7% in assay [15]; 2.23% in [16]; 2.67% in assay [17]; 1% in assay [18]. Further, the inhibition in assay [19] was 1.98%; in assay [20], 0.8%.

In general, inhibition refers to the relative decrease from the control value, in per cent.

The values are drawn from ChEMBL document CHEMBL1961873, “Compounds: GSK PKIS; Assays: Nanosyn kinase panel” (2012).
